Active and inactive are the calls of the source. How the source made its calls: active means hit-call score of the fitted dose curve at least 0.9, where 1 is the maximum; inactive means score below 0.9.

The AC50 is the midpoint of the concentration-response curve, whichever way the signal moves.

Read-out in assay [1]: Interleukin-1 alpha (IL1a), IL1A (gene 3552)
Briefly: BSK_LPS_IL1a: BioMAP Diversity Plus: LPS Assay for Interleukin-1 alpha (IL1a) Biomarker Activity (AID 2283080). The settings on record: primary human HUVEC with PBMC; actives raise or lower the signal. Put shortly: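 Measured: IL-1 alpha via ELISA at 24 h in LPS-activated human umbilical vein endothelium–PBMC co-culture. Baseline: DMSO, bidirectional fitting.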

Read-out in assay [2]: Monocyte Chemoattractant Protein-1 (MCP1), CCL2 (gene 6347)
Briefly: BSK_LPS_MCP1: BioMAP Diversity Plus: LPS Assay for Monocyte Chemoattractant Protein-1 (MCP1) Biomarker Activity (AID 2283081).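 On AC50: secreted MCP-1 protein quantified by ELISA in culture supernatant.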 To be noted: primary human HUVEC with PBMC; actives raise or lower the signal. The essentials: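 LPS-stimulated HUVEC/PBMC co-culture; chemical, 24 h; MCP-1 by ELISA; bidirectional fit vs DMSO; cytotoxicity via SRB (0.1% stain, 10% TCA fix, 560 nm) in parallel wells.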

Assay [3] can be described thus: BSK_LPS_PGE2: BioMAP Diversity Plus: LPS Assay for Prostaglandin E2 (PGE2) Biomarker Activity (AID 2283082). The settings on record: primary human HUVEC with PBMC; actives raise or lower the signal. Put shortly:
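ELISA read-out of PGE2 from human umbilical vein endothelial cells co-cultured with peripheral blood mononuclear cells under LPS, 24 h post-dose. Gain or loss of signal scored relative to DMSO baseline.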

Read-out in assay [4]: Macrophage colony-stimulating factor (MCSF), CSF1 (gene 1435)
Briefly: BSK_LPS_MCSF: BioMAP Diversity Plus: LPS Assay for Macrophage colony-stimulating factor (MCSF) Biomarker Activity (AID 2283083). The settings on record: primary human HUVEC with PBMC; actives raise or lower the signal. Put shortly: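 Compound is added to a human vascular primary co-culture of umbilical vein endothelium and blood mononuclear cells. After 24 h, M-CSF is quantified by ELISA. Signal changes are fitted in both directions against DMSO.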

Read-out in assay [5]: Tissue Factor, F3 (gene 2152)
Briefly: BSK_LPS_TissueFactor: BioMAP Diversity Plus: LPS Assay for Tissue Factor Biomarker Activity (AID 2283084). The settings on record: primary human HUVEC with PBMC; actives raise or lower the signal. Put shortly: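 In this co-culture system of umbilical vein endothelium with PBMC, stimulated with LPS, cell-surface CD142 is detected by ELISA at 24 h. Endpoint values derive from bidirectional fitting, DMSO serving as baseline.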

Read-out in assay [6]: Tumor necrosis factor (Homo sapiens) (UniProt P01375)
The assay can be described thus: BSK_LPS_TNFa: BioMAP Diversity Plus: LPS Assay for Tumour Necrosis Factor alpha (TNFa) Biomarker Activity (AID 2283085).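 On AC50: TNFa protein level quantified by ELISA in the co-culture.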 To be noted: primary human HUVEC with PBMC; actives raise or lower the signal. Put shortly:
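HUVEC/PBMC co-culture, LPS-stimulated; 24 h post-dose; TNFa by ELISA; gain or loss of signal fitted bidirectionally vs DMSO baseline.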

Read-out in assay [7]: Vascular cell adhesion molecule 1 (VCAM1), VCAM1 (gene 7412)
Briefly: BSK_LPS_VCAM1: BioMAP Diversity Plus: LPS Assay for Vascular cell adhesion molecule 1 (VCAM1) Biomarker Activity (AID 2283086). The settings on record: primary human HUVEC with PBMC; actives raise or lower the signal. Put shortly: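 ELISA read-out of VCAM-1 at 24 h post-dosing in an LPS-driven HUVEC/PBMC primary human co-culture; gain or loss of signal fitted bidirectionally against DMSO baseline. Cytotoxicity tracked in parallel cultures by SRB total-protein staining.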

Read-out in assay [8]: CD38, CD38 (gene 952)
Briefly: BSK_SAg_CD38: BioMAP Diversity Plus: SAg Assay for CD38 Biomarker Activity (AID 2283087). The settings on record: primary human HUVEC with PBMC; actives raise or lower the signal. Put shortly: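 Measures CD38 on a human endothelial/PBMC co-culture driven by SEB and TSST-1, 24 h after compound exposure, using ELISA with fluorescence detection; DMSO defines baseline for bidirectional curve fitting.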

Read-out in assay [9]: CD40, CD40 (gene 958)
Briefly: BSK_SAg_CD40: BioMAP Diversity Plus: SAg Assay for CD40 Biomarker Activity (AID 2283088). To be noted: primary human HUVEC with PBMC; actives raise or lower the signal. Put shortly:
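Fluorescence ELISA read-out of CD40 from umbilical vein endothelium plus peripheral blood mononuclear cells, sampled 24 h after dosing. Values come from bidirectional curve fitting with DMSO as baseline.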

Read-out in assay [10]: CD69, CD69 (gene 969)
The assay can be described thus: BSK_SAg_CD69: BioMAP Diversity Plus: SAg Assay for CD69 Biomarker Activity (AID 2283089).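 On AC50: cell surface CD69 protein quantified by ELISA with fluorescence detection.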 To be noted: primary human HUVEC with PBMC; actives raise or lower the signal. The essentials:
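HUVEC co-cultured with PBMC were dosed with chemical, and CD69 was measured by ELISA with fluorescence read-out 24 h later. Bidirectional curve fitting used DMSO as negative control and activity baseline.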

Read-out in assay [11]: Monocyte Chemoattractant Protein-1 (MCP1), CCL2 (gene 6347)
The assay can be described thus: BSK_SAg_MCP1: BioMAP Diversity Plus: SAg Assay for Monocyte Chemoattractant Protein-1 (MCP1) Biomarker Activity (AID 2283090). The settings on record: primary human HUVEC with PBMC; actives raise or lower the signal. Put shortly:
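Values derive from bidirectional fitting of ELISA-measured MCP1 against DMSO controls. Readings were taken 24 h after dosing human vascular endothelial cells co-cultured with peripheral blood mononuclear cells under superantigen stimulation.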

Read-out in assay [12]: E-selectin (Homo sapiens) (UniProt P16581)
The assay can be described thus: BSK_SAg_Eselectin: BioMAP Diversity Plus: SAg Assay for Eselectin Biomarker Activity (AID 2283091). The settings on record: primary human HUVEC with PBMC; actives raise or lower the signal. Put shortly:
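Primary human endothelial cells and peripheral blood mononuclear cells were co-cultured and exposed to chemical for 24 hours. E-selectin levels were then quantified by ELISA, with bidirectional curve fitting normalised to DMSO controls.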

Read-out in assay [13]: Monokine induced gamma interferon (MIG), CXCL9 (gene 4283)
The assay can be described thus: BSK_SAg_MIG: BioMAP Diversity Plus: SAg Assay for Monokine induced gamma interferon (MIG) Biomarker Activity (AID 2283092). To be noted: primary human HUVEC with PBMC; actives raise or lower the signal. The essentials:
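HUVEC plus human PBMC co-culture, chemicals dosed and MIG (CXCL9) quantified by ELISA at 24 h. Bidirectional curve fitting against DMSO as negative control and baseline, so both gain and loss of signal count as activity.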

Assay [14] can be described thus: BSK_SAg_PBMCCytotoxicity: PBMC Cytotoxicity Assessment in the BioMAP Diversity Plus: SAg Assay (AID 2283093).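 Further: fitted both ways against DMSO so a hit may be loss or gain of signal.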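 On AC50: PBMC superantigen activated with SEB plus TSST-1 one hour after compound addition.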 To be noted: primary human HUVEC with PBMC. Put shortly:
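PBMC viability by Alamar Blue reduction, fluorescence read at 546/580 nm after 6 h dye exposure. Cells were dosed 1 h before SEB plus TSST-1 activation (20 ng/mL final each), then held 90 h; endothelial/PBMC human co-culture.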

Read-out in assay [15]: Interleukin-8 (IL8), CXCL8 (gene 3576)
Briefly: BSK_SAg_IL8: BioMAP Diversity Plus: SAg Assay for Interleukin-8 (IL8) Biomarker Activity (AID 2283094). To be noted: primary human HUVEC with PBMC; actives raise or lower the signal. Put shortly:
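HUVEC/PBMC co-culture, 24 h post-dose; IL-8 by ELISA. Gain or loss of signal fitted bidirectionally vs DMSO baseline.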

Assay [16] can be described thus: BSK_SAg_Proliferation: Cell Proliferation Assessment in the BioMAP Diversity Plus: SAg Assay (AID 2283095).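 Further: relative cell number as total protein by SRB absorbance in sub-confluent culture.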 The settings on record: primary human HUVEC with PBMC. The essentials:
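HUVEC/PBMC co-culture, 96-well. TCA-fixed (10%), 0.1% SRB stain, A560 at 96 h. Protein content used as viability readout; bidirectional fitting vs DMSO control.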

Assay [17] in a line: BSK_SAg_SRB: Viability Assessment in the BioMAP Diversity Plus: SAg Assay (AID 2283096).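 Further: cells read one day after compound addition; hits may be either gain or loss of signal compared with DMSO.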 The settings on record: primary human HUVEC with PBMC. The essentials: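 Compounds were added to a human vascular co-culture of umbilical vein endothelium and PBMC. After 24 h, parallel cultures were fixed with 10% TCA, stained with 0.1% sulforhodamine B and read at 560 nm. Gain or loss of signal was fitted relative to DMSO.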

Tumor necrosis factor (Homo sapiens), sequence (P01375 whole entry, looked up): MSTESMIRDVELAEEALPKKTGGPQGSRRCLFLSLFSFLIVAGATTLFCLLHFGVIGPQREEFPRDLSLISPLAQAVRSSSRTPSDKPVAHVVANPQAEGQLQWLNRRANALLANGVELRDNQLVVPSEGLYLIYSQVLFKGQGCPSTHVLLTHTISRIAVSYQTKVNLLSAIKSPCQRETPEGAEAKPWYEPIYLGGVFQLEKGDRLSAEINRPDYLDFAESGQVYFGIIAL
E-selectin (Homo sapiens), sequence (P16581 whole entry, looked up): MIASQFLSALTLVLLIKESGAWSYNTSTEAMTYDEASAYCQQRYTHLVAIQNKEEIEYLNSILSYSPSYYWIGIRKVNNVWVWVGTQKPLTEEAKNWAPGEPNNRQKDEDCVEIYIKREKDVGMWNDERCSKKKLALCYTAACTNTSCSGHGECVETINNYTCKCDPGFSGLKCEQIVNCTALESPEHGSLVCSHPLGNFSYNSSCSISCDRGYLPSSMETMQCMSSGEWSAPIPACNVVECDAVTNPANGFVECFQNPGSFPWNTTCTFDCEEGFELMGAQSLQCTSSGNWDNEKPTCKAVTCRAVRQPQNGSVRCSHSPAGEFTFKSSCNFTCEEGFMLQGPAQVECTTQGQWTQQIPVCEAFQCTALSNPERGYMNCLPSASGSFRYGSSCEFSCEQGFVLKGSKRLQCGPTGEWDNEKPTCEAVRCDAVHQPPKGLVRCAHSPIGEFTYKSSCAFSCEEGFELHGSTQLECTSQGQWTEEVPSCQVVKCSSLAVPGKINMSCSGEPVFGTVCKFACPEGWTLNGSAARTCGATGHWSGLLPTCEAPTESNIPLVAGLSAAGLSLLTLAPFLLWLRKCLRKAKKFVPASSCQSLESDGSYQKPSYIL

Consider `COC(=O)c1ccccc1CS(=O)(=O)NC(=O)Nc1nc(OC)cc(OC)n1`, for which the outcome in [1], in [2], in assay [3], in assay [4], in assay [5] and in assay [6] was inactive. The result in [7], in [8], in assay [9], in [11], in assay [12] and in assay [13] was inactive. In addition, the result in assay [14], in assay [15], in [16] and in assay [17] was inactive. Also, in assay [10], the AC50 was 5.03 µM (active).

For `CCOC1Oc2ccc(OS(C)(=O)=O)cc2C1(C)C` (configuration not stated), the result in assay [1], in assay [2], in [3], in assay [4], in [5] and in [6] was inactive. In addition, the result in assay [7], in assay [8], in assay [9], in assay [11], in assay [13] and in assay [16] was inactive. In addition, in [17], the outcome was inactive. Besides, the AC50 was 18.4 µM (active) in [10], 23.5 µM (active) in assay [12], 25.9 µM (active) in assay [14] and 10.1 µM (active) in assay [15].

For `CCC(C)Nc1c([N+](=O)[O-])cc(C(C)(C)C)cc1[N+](=O)[O-]` (configuration not stated), the result in [1], in [2], in [3], in assay [5], in [6] and in [11] was inactive. The result in assay [13] and in assay [17] was inactive. For the same compound, the AC50 in assay [4] was 11.1 µM (active); in assay [7], 22.8 µM (active); in assay [8], 16.6 µM (active); in assay [9] it was 30.7 µM (active); in assay [10], 15.6 µM (active); in [12] it was 11.9 µM (active). Besides, the AC50 in [14] was 31.9 µM (active); in [15], 20 µM (active); in assay [16], 29.6 µM (active).

Take `CCC(C)(NC(=O)c1cc(Cl)c(C)c(Cl)c1)C(=O)CCl` (configuration not stated): the AC50 in assay [1] was 15.9 µM (active); in assay [2], 12.2 µM (active); in assay [4] it was 13 µM (active); in assay [5], 5.21 µM (active); in assay [6], 12.3 µM (active); in assay [7] it was 8.9 µM (active). Also, the AC50 in assay [8] is 6.39 µM (active); in assay [9] it was 7.22 µM (active); in [10], 14.3 µM (active); in assay [11], 10.3 µM (active); in [12] it was 7.45 µM (active); in assay [13], 10.5 µM (active). The AC50 in [14] is 20 µM (active); in assay [15], 5.75 µM (active); in assay [16] it was 1.92 µM (active); in [17], 23.6 µM (active). The result in assay [3] was inactive.

For the compound `N#CN`, the outcome in [1], in assay [2], in assay [3], in [4], in assay [5] and in assay [6] was inactive. Moreover, the result in assay [7], in assay [8], in assay [9], in assay [10], in [11] and in assay [12] was inactive. The outcome in assay [13], in [14], in assay [15], in [16] and in assay [17] was inactive.

For the compound `CNC(=O)Oc1ccccc1OC(C)C`, the outcome in assay [1], in assay [2], in assay [3], in assay [4], in assay [5] and in assay [6] was inactive. For the same compound, the outcome in [7], in assay [8], in assay [9], in assay [10], in [11] and in assay [12] was inactive. Further, the result in [13], in assay [14], in assay [15], in [16] and in assay [17] was inactive.

The values above are taken from PubChem BioAssay (EPA / NIEHS).
